From PubChem BioAssay AID1240 (Sanford-Burnham Center for Chemical Genomics, 2008)
Hit rate of the full screen: of about 50,000 compounds, about 800 (1.6%) showed an effect of 50% or more. Only a selection was taken, and strong results are over-represented in it overall.

Target: Bcl-2-like protein 10 (Homo sapiens) (UniProt Q9HD36)
Assay: TR3 peptide-Bcl-B binding displacers, biochemical primary FP assay, phenotype converters (AID 1240);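 also: 0% = Bcl-B with tracer peptide and DMSO and 100% = tracer peptide lacking Bcl-B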
Conditions: GST-Bcl-B / FITC-TR3 peptide fluorescence polarization; stronger effect = higher value; compound at 3.75 mg/L

Bcl-2-like protein 10 (Homo sapiens), sequence (Q9HD36 whole entry, looked up): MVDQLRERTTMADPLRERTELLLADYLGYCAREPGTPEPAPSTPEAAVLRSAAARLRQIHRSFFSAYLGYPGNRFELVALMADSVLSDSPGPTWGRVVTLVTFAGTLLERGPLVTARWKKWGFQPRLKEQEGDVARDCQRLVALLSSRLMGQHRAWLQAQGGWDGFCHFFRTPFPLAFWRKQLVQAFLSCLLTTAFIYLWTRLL

Row | SMILES | displacement [%]
1 | O=C(CCCN1C(=O)/C(=C\c2cccs2)SC1=S)Nc1cccnc1 | -0.9
2 | CC(C)(C)c1ccc(OCC(O)CS(=O)(=O)Cc2ccc(Cl)cc2)cc1 (stereo unspecified) | 8.5
3 | O=C(CCCC(=O)OCC(F)(F)C(F)F)Nc1nccs1 | 9.8
4 | CCOC(=O)C1=C(C)N=c2s/c(=C\c3ccc(OC)c(OC)c3OC)c(=O)n2C1c1ccccc1 (stereo unspecified) | 210
5 | Cc1cc(C)nc(NS(=O)(=O)c2ccc(N/C=C\C(=O)c3cccs3)cc2)n1 | 78.5
6 | C=CCN1C(=O)C(Cc2ccccc2)S/C1=N/N=C/c1ccccc1 (stereo unspecified) | 3
7 | O=C(CCCN1C(=O)c2cccc3cccc(c23)C1=O)OC/C=C/c1ccccc1 | 6.6
8 | C=CCN(CC=C)C(=O)COc1ccc(Cl)cc1 | -5.1
9 | CCOc1ccc2c(=O)c(-c3nc4ccccc4s3)coc2c1 | 7.8
10 | Cc1ccccc1NC(=O)CCCN1C(=O)/C(=C/c2cccc3c2OCO3)SC1=S | 94.9
11 | C=CCOc1ccc(/C=C2/C(=O)NC(=O)N(c3cccc(C)c3)C2=O)cc1OCC | 126
12 | COc1ccc(/C=C2\C=C(c3ccc(Br)cc3)OC2=O)cc1[N+](=O)[O-] | 70
13 | COc1ccc(/C=C2/C(=N)N3N=C(C(C)C)SC3=NC2=O)cc1OC | 133
14 | CCOC(=O)c1c(-c2ccc(OC)cc2)csc1NC(=O)c1cccc([N+](=O)[O-])c1 | 12.6
15 | CCC(=NCc1ccccc1)c1c(C(F)(F)F)[nH]n(-c2nc3ccccc3s2)c1=O | -13.5
16 | COc1ccc(N/C(C)=C/C(=O)c2ccc(Cl)cc2)c(OC)c1 | 0.8
17 | CC(=O)Nc1cc(-c2nc3ccccc3s2)ccc1Cl | 11.6
18 | O=c1/c(=C\c2ccccc2OS(=O)(=O)c2ccc3ccccc3c2)sc2nc3ccccc3n12 | 4.6
19 | O=C1/C(=C\c2ccc(-c3cccc([N+](=O)[O-])c3)o2)SC(=S)N1CCc1ccccc1 | 114
20 | C=CCc1cccc2cc(C(=O)Nc3ccc(OCC)cc3)c(=O)oc12 | 53.1
21 | COc1ccc(-c2nn(-c3ccccc3)cc2C=O)cc1[N+](=O)[O-] | -1.7
22 | Cc1onc(-c2c(Cl)cccc2Cl)c1C(=O)Nc1ccc(N(C)C)cc1 | 12.1

Row | SMILES | displacement [%]
23 | CCn1cc(/C=C2\C(=O)NC(=O)N(c3ccc(Cl)cc3)C2=O)c2ccccc21 | -18.6
24 | O=C(N1CCCCC1)C12CC3CCC(CC(C3)C1)C2 | 6.3
25 | O=C(c1cccc2ccccc12)N1CCN(c2nc3ccc([N+](=O)[O-])cc3s2)CC1 | 28.9
26 | Cc1cc(/C=C2\C(=O)NC(=O)N(c3ccc4c(c3)OCO4)C2=O)c(C)n1-c1cccc([N+](=O)[O-])c1 | 52.7
27 | CCN(CC)CCCCCCOc1ccc(OC)cc1 | 10
28 | CCCCOC(=O)c1ccc(NC(=O)COc2ccc3c(C)cc(=O)oc3c2)cc1 | 28.5
29 | CNC(=O)COc1ccc(C23CC4CC(CC(C4)C2)C3)cc1 | 1.4
30 | Cc1cc(C)c(C=C2C(=O)c3ccccc3C2=O)cc1C | -1.6
31 | COC(=O)C1=C(C)N(c2cccc(C)c2)C(=O)/C1=C\c1ccc(C(=O)O)cc1 | 6.9
32 | O=C(Cc1ccc(Br)cc1)Nc1cc([N+](=O)[O-])ccc1Cl | 4.4
33 | COC(=O)c1ccc(C(=O)OC)c(NC(=O)/C=C/c2ccc(Cl)cc2)c1 | -6.4
34 | Cc1ccc(S(=O)(=O)Nc2cc(C(C(=O)OC(C)C)C(=O)C(F)(F)F)c(O)c3ccccc23)cc1 (stereo unspecified) | -5.6
35 | C=CCn1c(C)nc2c(cnn2-c2ccccc2)c1=O | -0.7
36 | O=C(Nc1cccc(-c2nc3cc(Cl)ccc3o2)c1)c1ccc(Cl)cc1 | 0.2
37 | O=C1/C(=C/c2ccc3c(c2)OCO3)SC(=S)N1Cc1ccco1 | 94.5
38 | Cc1cccc(-c2noc(-c3ccc(Br)cc3)n2)c1 | -1.7
39 | CCOc1cccc(C(=O)Nc2ccc(-c3nc4cc(Cl)ccc4o3)cc2)c1 | 81.3
40 | CC(NC(=O)COc1ccc(/C=N/NS(=O)(=O)c2ccccc2)cc1)c1ccccc1 (stereo unspecified) | 4
41 | COC(=O)c1cc(C(=O)Nc2cc(C)ccn2)cc([N+](=O)[O-])c1 | 3.9
42 | COc1cc(/C=c2/sc3nc4ccccc4n3c2=O)ccc1OCc1nn[nH]n1 | 5.2
43 | Cc1cccc(OCC(=O)NC(C)c2ccccc2)c1 (stereo unspecified) | -5.2
44 | N#C/C(=C/c1ccc(Sc2ccccc2)o1)C(=O)Nc1ccccc1 | -22.8

Row | SMILES | displacement [%]
45 | COC(=O)C1=C(C)N(c2cc(C)cc(C)c2)/C(=C/c2ccco2)C1=O | 99.6
46 | CC(C)=N/N=C1/NC(=O)C(CC(=O)Nc2ccc(C)cc2C)S1 (stereo unspecified) | -0.5
47 | N/C(=N/c1nc2ccccc2o1)NC(=O)c1sc2ccccc2c1Cl | 51.6
48 | CC(=O)n1cc(Nc2ccccc2C(=O)O)c2ccccc21 | -3
49 | Cn1c(/C=C/c2cn(Cc3ccccc3)c3ccccc23)nc2ccccc2c1=O | 17.3
50 | COc1cc(C)nc(Nc2nc(C)c3cc(C)ccc3n2)n1 | 107
51 | CC1CC(C)CN(S(=O)(=O)c2ccc(F)cc2)C1 (stereo unspecified) | -9
52 | COc1ccccc1C1=N/C(=C\c2ccc3c(c2)OCO3)C(=O)O1 | 111
53 | O=c1oc2cc([N+](=O)[O-])ccc2nc1/C=C(\O)c1cccc(Br)c1 | 3
54 | C=CCOc1c(Br)cc(/C=C2/N=C(c3ccccc3)OC2=O)cc1OC | -4.9
55 | CCOC(=O)C1=C(C)N=c2s/c(=C\c3ccc(C)cc3)c(=O)n2C1c1cccc([N+](=O)[O-])c1 (stereo unspecified) | 127
56 | O=C1NC(=S)S/C1=C/c1cn(CCOc2ccc(Br)cc2)c2ccccc12 | 68.9
57 | CCCCOC(=O)c1cccc(NC(=O)c2ccc(OC)cc2)c1 | -3.1
58 | CCOC(=O)C1=C(C)N=c2s/c(=C\c3ccc(O)c(OC)c3)c(=O)n2C1c1ccc(OC)cc1 (stereo unspecified) | 4.2
59 | COc1cccc(/C=C2\SC(=S)N(Cc3ccccc3)C2=O)c1OC | 8.6
60 | COc1ccccc1NC1=C(Cl)C(=O)N(c2ccc(C)cc2C)C1=O | 8.3
61 | CCc1ccc(-n2c(C)cc(/C=C3/NC(=O)NC3=O)c2C)cc1 | -6.3
62 | CCOc1ccc(C(=O)N(C(=O)c2ccc(OCC)cc2)c2ncccc2C)cc1 | -0.9
63 | CCCCc1c(C)nc2ccc(C(=O)O)cc2c1Cl | 1
64 | CCOc1ccc(/C=C2/SC(NC(C)=O)=NC2=O)cc1OCC | 54.6
65 | CC(=O)/C=C/c1ccc(-c2cccc([N+](=O)[O-])c2)o1 | -5.2
66 | CC1(C)CC(=O)c2cnc(NC(=O)Cc3ccc(Cl)cc3)nc2C1 | -0.2

Row | SMILES | displacement [%]
67 | O=c1oc2cc([N+](=O)[O-])ccc2nc1/C=C(\O)c1ccc(Br)cc1 | 18.6
68 | CN1CCN(Cc2c(O)ccc3cc(-c4nc5ccccc5s4)c(=O)oc23)CC1 | 121
69 | O=[N+]([O-])c1cccc2c1NC(c1ccc(Cl)cc1)C1CC=CC21 (stereo unspecified) | 7.5
70 | O=C(COC(=O)CN1C(=O)c2ccccc2C1=O)Nc1cccc2ccccc12 | -8.1
71 | COC(=O)COc1ccc(/C=C2\C(=O)NC(=O)N(C)C2=O)cc1OC | -18.2
72 | COc1ccc(/C=C2\SC(=Nc3ccc(O)cc3)NC2=O)cc1OC | -6.3
73 | CSc1ccc(/C=N/S(=O)(=O)CCc2ccccc2)cc1 | -7.7
74 | Cc1cc(NC(=O)CCN2C(=O)/C(=C\c3cccs3)SC2=S)no1 | 90.4
75 | Cc1cc(/C=C2\C(=O)NC(=O)N(c3ccc4c(c3)OCO4)C2=O)c(C)n1-c1ccc(F)cc1 | 8
76 | Cc1ccc2nc(/C(C#N)=C\c3cc(Br)ccc3OC(C)C)[nH]c2c1 | 13.1
77 | O=C1/C(=C/c2ccc(-c3ccccc3[N+](=O)[O-])o2)SC(=S)N1c1cccc(Cl)c1 | 73.5
78 | COc1ccc(C2Nc3ccccc3C(=O)N2Cc2ccco2)cc1COc1c(C)cccc1C (stereo unspecified) | -10.4
79 | CCOc1ccc(C(=O)Nc2ccc3c4c(cccc24)CC3)cc1[N+](=O)[O-] | 14.7
80 | CCOC(=O)C1=C(C)N=c2s/c(=C\c3ccc(OC)cc3)c(=O)n2C1c1ccc(Cl)cc1 (stereo unspecified) | 18.8
81 | O=C1NC(=O)N(c2ccc(Cl)cc2)C(=O)/C1=C/c1ccc(F)cc1 | 8.2
82 | COc1ccc(OC)c(N=Cc2c(O)n(-c3ccccc3C)c(=O)[nH]c2=O)c1 | 7.3
83 | COc1ccccc1CC(=O)NCc1ccco1 | 10.3
84 | COc1cccc(/C=N/NC(=O)c2cccc(N3CCCC3=O)c2)c1 | -3.5
85 | Cc1ccc(/C=C2\CCC/C(=C\c3ccc(C)o3)C2=O)o1 | 15.2
86 | COc1ccc(-n2nnnc2C(=Cc2ccc(N(C)C)cc2)c2nnnn2-c2ccc(OC)cc2)cc1 | 157
87 | O=C(NC1CCS(=O)(=O)C1)/C(=C\c1ccc(Br)cc1)NC(=O)c1ccccc1 (stereo unspecified) | 1.9
88 | Cc1ccc(-c2ccccc2)n1-c1ccc(Cl)c(C(=O)O)c1 | -41.6

Row | SMILES | displacement [%]
89 | CCOP(=O)(OCC)C(Nc1ccccc1)c1ccc2c(c1)OCO2 (stereo unspecified) | 13.6
90 | COc1cccc(C2C(C(=O)Nc3ccccc3)=C(C)N=c3s/c(=C/c4ccccc4OC)c(=O)n32)c1 (stereo unspecified) | 12.1
91 | CN1C(=O)C(=Cc2ccc(-c3cccc(Cl)c3Cl)o2)C(=O)N(C)C1=O | 4.6
92 | O=c1c(Oc2ccccc2Br)c(C(F)(F)F)oc2cc(O)ccc12 | 3
93 | COc1ccc(C(=O)N2CCCc3ccccc32)cc1OC | -3.3
94 | COc1ccc(-n2cnc3cc(Nc4nnc(C)c5ccccc45)ccc32)cc1 | 0.8
95 | O=C(N/N=C/c1ccc(O)cc1)c1cc(C2CC2)[nH]n1 | -10.1
96 | COc1cccc(C2C(C(=O)Nc3ccccc3)=C(C)N=c3s/c(=C\c4sccc4C)c(=O)n32)c1 (stereo unspecified) | 46.7
97 | O=C(Nc1ccccc1)c1ccccc1N=Cc1ccc(C=Nc2ccccc2C(=O)Nc2ccccc2)cc1 | 121
98 | CN1CCN(C(=O)CCN2C(=O)/C(=C/c3cccs3)SC2=S)CC1 | 0.2
99 | COc1cccc(-n2c(O)c(C=Nc3cccc(Cl)c3)c(=O)[nH]c2=O)c1 | -3.7
100 | O=C(/C=C/c1ccc([N+](=O)[O-])cc1)NC(=S)Nc1ccccc1Cl | -3.4
101 | CCCOc1ccc(N2C(=O)CC(NCc3cccnc3)C2=O)cc1 (stereo unspecified) | 1.7
102 | CCOC(=O)C1=C(O)/C(=C/c2ccc(N(C)C)cc2)SC1=Nc1cccc(Cl)c1 | -53.7
103 | O=c1[nH]c(=S)[nH]c2c1C1(CCCC1)Cc1ccccc1-2 | -4.2
104 | CCOc1ccccc1C(=O)Nc1ccc(N2CCOCC2)cc1 | 3.2
105 | COc1cc(/C=C2/SC(=S)N(c3ccccc3)C2=O)ccc1OC(=O)c1ccc(F)cc1 | 4.7
106 | O=C(/C=C/c1ccc(Cl)cc1)Nc1ccc(-c2nc3ccccc3o2)c(O)c1 | -0.3
